Consider 52 molecules from PubChem BioAssay.

Each structure is given as a SMILES string. A number with no mark means an inactive call. Activity calls are given as the source filed them. Cut-off read from the data, not from the text of the source, unless noted: active = inhibition above about 44%; inactive = the rest.

The nature of test [1]: StAR promoter reporter inhibitors, counter-screen for LRH-1 inverse agonist project, cell-based, luminescence, high throughput (AID 651611; in the data active = inhibition above about 28%). As to conditions: StAR promoter luciferase reporter counterscreen, at 3.6 µM, stronger effect = higher value.
In test [2] the target is Nuclear receptor subfamily 5 group A member 2 (Homo sapiens) (UniProt O00482). Nature of the test: NR5A2 activity suppression in reporter cells – cell-based, luminescence, confirmation (AID 651613; in the data active = inhibition above about 42%;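 note: HEK293T cells co-transfected with LRH-1 and StAR promoter luciferase reporter; 0% = vehicle wells and 100% = parental cells lacking receptor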). As to conditions: cell-based LRH-1 luciferase reporter, inverse agonism; at 3.6 µM; stronger effect = higher value.
The target of test [3] is Steroidogenic factor 1 (Homo sapiens) (UniProt Q13285). Nature of the test: inverse agonism at SF1 nuclear receptor – cell-based, luminescence, high throughput, counter-screen for LRH-1 inverse agonist project (AID 651614).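 Note: cells cotransfected with StAR promoter reporter and SF1 expression vector; 0% = vehicle on cells with receptor and 100% = vehicle on cells lacking receptor.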 As to conditions: cell-based SF1 luciferase reporter, at 3.6 µM, stronger effect = higher value.
Test [4] in a line: compounds suppressing VP16-driven luciferase signal – cell-based, luminescence, high throughput, counter-screen for LRH-1 inverse agonist project (AID 651615; in the data active = inhibition above about 33%). The following applies: Gal4-VP16 luciferase reporter cells, at 3.6 µM, stronger effect = higher value.

Sequence of Steroidogenic factor 1 (Homo sapiens) (Q13285 whole entry, looked up, the tested form may be a part): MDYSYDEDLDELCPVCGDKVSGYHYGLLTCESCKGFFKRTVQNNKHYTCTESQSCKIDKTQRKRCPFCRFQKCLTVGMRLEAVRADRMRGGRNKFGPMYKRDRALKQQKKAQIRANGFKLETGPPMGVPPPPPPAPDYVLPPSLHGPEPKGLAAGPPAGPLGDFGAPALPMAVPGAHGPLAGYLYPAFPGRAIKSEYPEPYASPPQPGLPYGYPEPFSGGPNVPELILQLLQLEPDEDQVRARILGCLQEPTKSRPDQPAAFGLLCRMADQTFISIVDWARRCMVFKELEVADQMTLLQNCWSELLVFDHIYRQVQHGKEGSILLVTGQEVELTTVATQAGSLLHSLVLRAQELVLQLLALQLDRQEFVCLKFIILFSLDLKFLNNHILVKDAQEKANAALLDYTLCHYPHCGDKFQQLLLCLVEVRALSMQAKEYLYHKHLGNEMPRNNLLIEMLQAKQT
Sequence of Nuclear receptor subfamily 5 group A member 2 (Homo sapiens) (O00482 whole entry, looked up): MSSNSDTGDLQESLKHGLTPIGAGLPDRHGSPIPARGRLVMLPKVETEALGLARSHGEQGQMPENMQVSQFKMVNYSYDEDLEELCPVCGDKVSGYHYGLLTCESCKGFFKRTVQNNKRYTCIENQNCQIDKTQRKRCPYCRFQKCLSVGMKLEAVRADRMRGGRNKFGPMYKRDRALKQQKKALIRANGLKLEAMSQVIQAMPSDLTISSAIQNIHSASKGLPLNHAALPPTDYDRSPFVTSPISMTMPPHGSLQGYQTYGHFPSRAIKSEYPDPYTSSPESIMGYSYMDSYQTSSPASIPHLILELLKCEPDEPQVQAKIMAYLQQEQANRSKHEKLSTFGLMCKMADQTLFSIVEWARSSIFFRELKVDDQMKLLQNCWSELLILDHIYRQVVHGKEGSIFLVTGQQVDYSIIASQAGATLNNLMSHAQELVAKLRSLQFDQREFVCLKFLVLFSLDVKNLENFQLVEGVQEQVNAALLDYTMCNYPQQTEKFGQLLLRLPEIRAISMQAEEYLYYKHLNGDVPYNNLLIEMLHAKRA

On to `CCOC(=O)c1cnc(-n2nc(C)cc2C)nc1NC1CCCC1`, for which the inhibition in test [1] was 0.01%; in test [2], 56.9% (active); in test [3], 52.4% (active); in test [4], 9.25%.
As to `Cc1onc(-c2ccccc2Cl)c1C(=O)O/N=C(\N)c1ccc([N+](=O)[O-])o1`, the inhibition in test [1] is 10.8%; in test [2] it was 66.3% (active); in test [3], 62.5% (active); in test [4], -5.99%.
The corresponding values for `CCc1cccc2sc(N3CCN(C(=O)c4ccc([N+](=O)[O-])o4)CC3)nc12` are 3.02%, 57.7% (active), 52.5% (active) and 17.4%.
The like results for `Cc1ccc(NC(=O)COC(=O)CCC2CCCC2)c(Br)c1` were, in that order, 5.75%, 40.9%, 46.2% (active) and -5.49%.
The corresponding values for `NC(=O)c1oc2ccccc2c1NC(=O)c1ccc([N+](=O)[O-])o1` are 23.2%, 67.6% (active), 69.1% (active) and -9.15%.
Turning to `CC(O)(c1ccc(F)c(F)c1)c1nc(-c2ccc(S(C)(=O)=O)cc2)cs1` (stereo not drawn), the inhibition in test [1] was 3.51%; in test [2], 53.5% (active); in test [3], 49.5% (active); in test [4] it was -2.47%.
The like results for `Cn1cc(Cl)c(C(=O)OCC(=O)Nc2ccc(S(N)(=O)=O)cc2)n1` were, in that order, 10.9%, 55.2% (active), 50.4% (active) and -12.4%.
Take `C#CCN(C[C@@H]1[C@@H](OC(=O)NCc2ccc(OC)c(OC)c2)[C@@H](OC(=O)NCc2ccc(OC)c(OC)c2)Cn2c(=O)ccc(=O)n21)S(=O)(=O)c1ccc(C)cc1`: the inhibition was 16.6% in test [1], 40% in test [2], 35.7% in test [3] and 10.2% in test [4].
The corresponding values for `Cc1c(NC(=O)c2cc(-c3cccs3)nc3ccccc23)c(=O)n(-c2ccccc2)n1C` are 47% (active), 33.5%, 18% and 2.7%.
The like results for `COc1ccc(CCNC(=O)c2cc(-c3ccco3)on2)cc1OC` were, in that order, -181%, 43.8% (active), 50.5% (active) and -5.34%.
On to `ClCc1ncc(-c2ccc(Cl)cc2)o1`, for which the inhibition was 15.7% in test [1], 70% (active) in test [2], 62.7% (active) in test [3] and -28.8% in test [4].
The corresponding values for `Cc1cc(=O)oc2c(C)c(OCC(=O)NC3CC(C)(C)NC(C)(C)C3)ccc12` are -1.6%, 48% (active), 55% (active) and -11.2%.
Take `CCN(CC)S(=O)(=O)c1cccc(NC(=O)CNc2cccc(S(=O)(=O)N3CCCC3)c2)c1`: the inhibition in test [1] was 26.7%; in test [2], 64.4% (active); in test [3], 59.8% (active); in test [4], 49.5% (active).
The like results for `COc1cccc(C(C)(O)c2nc(-c3ccoc3)cs2)c1` (stereo not drawn) were, in that order, -0.36%, 30.2%, 21.5% and -0.14%.
On to `COc1cc2c(cc1OC)CN(C(=O)c1cc(=O)c3ccccc3o1)CC2`, for which the inhibition in test [1] was 46.3% (active); in test [2] it was 30.2%; in test [3], 40.7%; in test [4], 16%.
The like results for `COc1ccc(-c2c(C)nn3c(NC4CCCC4)cc(C)nc23)cc1OC` were, in that order, 25.9%, 62.9% (active), 54.8% (active) and -3.44%.
In the case of `CCc1c(O)nc(SCC(=O)Nc2ccc(OC)cc2)n(C2CCCCC2)c1=O`, the inhibition was 13.3% in test [1], 55.5% (active) in test [2], 51.4% (active) in test [3] and 5.01% in test [4].
The corresponding values for `NC(=O)c1ccc(NC(=O)COC(=O)C2COc3ccccc3O2)cc1` (stereo not drawn) are 21.9%, 52.4% (active), 56.7% (active) and -20.5%.
As for `CCOc1ccc(NC(=O)Cn2nc(-c3ccccc3Cl)n(CC)c2=S)cc1`, the inhibition was 1.73% in test [1], 60.4% (active) in test [2], 54.6% (active) in test [3] and 2.74% in test [4].
For `CCOc1ccc(NC(=O)CSc2nc3ccccc3c(=O)n2CCCC(=O)NCC2CCCO2)cc1` (stereo not drawn), the inhibition is 1.46% in test [1], 41.9% (active) in test [2], 40.1% in test [3] and -6.22% in test [4].
The like results for `Cc1ccc(S(=O)(=O)Nc2ccc3c(c2)n(C)c(=O)n3C)cc1` were, in that order, 40.1% (active), 48.8% (active), 38.3% and -96.8%.
Take `CCOc1cc(/C=C2\C(=N)N3N=C(C)SC3=NC2=O)ccc1OCCOc1cccc(OC)c1`: the inhibition is 10% in test [1], 39.7% in test [2], 40.2% in test [3] and 6.87% in test [4].
As for `O=C(NCc1cccnc1)c1ccc([N+](=O)[O-])o1`, the inhibition in test [1] is 16.3%; in test [2] it was 62.7% (active); in test [3] it was 63.4% (active); in test [4], -3.23%.
The like results for `CN(C)c1ccc(CN(C(=O)C2COc3ccccc3O2)C2CCS(=O)(=O)C2)cc1` (stereo not drawn) were, in that order, 3.73%, 35.1%, 39.1% and 1.92%.
As to `c1cncc(-c2nc(N3CCCCCC3)c3ccccc3n2)c1`, the inhibition in test [1] is 20.8%; in test [2], 56.4% (active); in test [3], 62.8% (active); in test [4] it was 10.4%.
With `Cc1cccc2cc(C#N)c(SCC(=O)N3CC(=O)Nc4ccccc43)nc12`, the inhibition in test [1] was 53.7% (active); in test [2], 23.3%; in test [3] it was 38.1%; in test [4], 38.5% (active).
The like results for `CC1(C(=O)NCc2ccco2)Cc2c(-c3cccc(C(N)=O)c3)ccnc2O1` (stereo not drawn) were, in that order, 49.6% (active), 57.9% (active), 59.3% (active) and -9.28%.
Consider `CC(C)[C@H](NC(=O)OCc1ccccc1)C(=O)OCC(=O)Nc1ccc(N2CCOCC2)cc1`, for which the inhibition is 10.9% in test [1], 59.9% (active) in test [2], 59.2% (active) in test [3] and -0.29% in test [4].
For the molecule `Cc1cc2oc(=O)cc(-c3ccccc3)c2c(C)c1-c1ccc(CO)cc1`, the inhibition was 10.8% in test [1], 71.5% (active) in test [2], 63.6% (active) in test [3] and 16.8% in test [4].
On to `COc1c(/C=N/NC(N)=S)c(C)nn1-c1ccccc1`, for which the inhibition was 1.43% in test [1], 39.5% in test [2], 27.9% in test [3] and -8.71% in test [4].
As for `COc1ccc(S(=O)(=O)N2CCCN(CC(=O)Nc3ccc(OC)c(Cl)c3)CC2)cc1`, the inhibition in test [1] was 17.7%; in test [2], 65.8% (active); in test [3], 57.7% (active); in test [4], -5.36%.
The like results for `CCc1cc(=O)oc2cc(C)cc(OCC(=O)NC3CC3)c12` were, in that order, -0.05%, 66.5% (active), 55.9% (active) and 10.2%.
The like results for `NC(=O)COc1ccc2c3c(c(=O)oc2c1)CCCCC3` were, in that order, -1.98%, 40.5%, 41.6% and 0.54%.
The corresponding values for `Cc1ccccc1C(=O)O/N=C/c1c(N2CCOCC2)n(C)c2ccccc12` are 76.4% (active), 84.3% (active), 91.4% (active) and 58.8% (active).
`COc1ccc(OC)c(-n2c(-c3ccc(S(C)(=O)=O)cc3)cc(C=O)c2C)c1`: the inhibition is 25% in test [1], 48.2% (active) in test [2], 55.3% (active) in test [3] and -41.9% in test [4].
Consider `Cc1ccc2c(c1)N(C)/C(=C/c1cccc[n+]1C)S2`, for which the inhibition was 28% (active) in test [1], 61.8% (active) in test [2], 64% (active) in test [3] and 67% (active) in test [4].
The like results for `CC(=O)Nc1ccc(-c2c(C)cc3oc(=O)cc(-c4ccccc4)c3c2C)cc1` were, in that order, 15.9%, 57.9% (active), 58.9% (active) and -2.96%.
The like results for `CCOC(=O)c1cc(-c2ccncc2)nc2c1c(C)nn2-c1ccccn1` were, in that order, 14.2%, 44.6% (active), 48% (active) and 13.1%.
In the case of `COc1cccc(-c2cnc3c(NC(C)=O)cc(-c4ccc(S(C)(=O)=O)cc4)cn23)c1`, the inhibition is 15.6% in test [1], 53.3% (active) in test [2], 41.6% in test [3] and -13.3% in test [4].
The corresponding values for `COC(=O)c1cc2occc2n1CC(=O)Nc1ccc(C)cc1C` are 13.8%, 66.8% (active), 51.6% (active) and 1.15%.
For `CCOC(=O)N1CCN(C(=O)CSc2nc3c([nH]c4ccccc43)c(=O)n2CC)CC1`, the inhibition in test [1] is 36.3% (active); in test [2], 63.7% (active); in test [3], 55.8% (active); in test [4] it was -25.2%.
The corresponding values for `COC(=O)c1ccc(NC(=O)CN2CCC(NC(=O)c3ccccc3F)CC2)cc1` are 23.6%, 52.3% (active), 44.1% (active) and -4.8%.
Regarding `CCOc1ccc(NC(=O)CSc2nc(O)c(C)c(=O)n2-c2ccc(F)cc2)cc1`, the inhibition in test [1] is 5.33%; in test [2], 60.6% (active); in test [3] it was 50.6% (active); in test [4] it was -14.2%.
In the case of `O=C1c2cc(F)ccc2-n2c1nc1ccccc1c2=O`, the inhibition was 50.5% (active) in test [1], 72.4% (active) in test [2], 73.9% (active) in test [3] and 67.9% (active) in test [4].
The corresponding values for `C=CC(=O)Nc1ccc(Br)cc1` are 20.7%, 41%, 51.4% (active) and -1.85%.
The corresponding values for `O=C(Cc1cccs1)N/N=C\c1ccc([N+](=O)[O-])s1` are 12.1%, 64.9% (active), 56.4% (active) and 12.6%.
The corresponding values for `O=[N+]([O-])c1ccc(N2CCCC2)cc1NC1CC1` are 0.53%, 47.1% (active), 47.3% (active) and -3.08%.
`COc1ccc(NC(=O)COC(=O)c2c(-c3ccccc3)noc2C)cc1`: the inhibition in test [1] is 15.3%; in test [2], 63% (active); in test [3] it was 66.1% (active); in test [4], -5.04%.
Consider `CCOc1ccc(CCNC(=O)COC(=O)c2ccc(OC)c(OC)c2OC)cc1OCC`, for which the inhibition in test [1] is 11.7%; in test [2], 53.8% (active); in test [3], 55.5% (active); in test [4], -6.44%.
As for `CC(=O)Nc1ccc2nc(NC(=O)c3ccc([N+](=O)[O-])o3)sc2c1`, the inhibition in test [1] was 1.53%; in test [2], 53.5% (active); in test [3], 55.8% (active); in test [4] it was -32.4%.
The like results for `Cc1cc(C)c(C(N)=O)c(Nc2cccc3ccccc23)n1` were, in that order, 1.09%, 2%, 22.7% and -17.9%.
Take `O=[N+]([O-])c1ccc(/C=N/Nc2ccnc3cc(Cl)ccc23)o1`: the inhibition is -10.6% in test [1], 44% (active) in test [2], 40% in test [3] and -10.5% in test [4].
